Rows were chosen to be rich in hits. Some 2.9% of all compounds tested hit in one or more screens of this group.
TAG inh = triacylglycerol accumulation inhibition | H9c2 cells, Nile Red lipid (TAG) fluorescence; cells loaded with 200 µM oleic acid | inhibition, % at 12.5 µM | 230,000 tested, 0.66% active;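 active means pattern-corrected inhibition of lipid staining of at least 50% with the nuclear-stain viability signal not falling by more than 50%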
A3G deaminase = APOBEC3G (human) deaminase inhibition | Q9HC16 | recombinant A3G, ssDNA deamination FAM/TAMRA fluorescence | inhibition, % at 20 µM | 330,000 tested, 0.28% active;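 active means inhibition of at least 40% at 20 µM, with no more than 30% in the related APOBEC3A deaminase screen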
Target sequence (Q9HC16 whole entry, looked up): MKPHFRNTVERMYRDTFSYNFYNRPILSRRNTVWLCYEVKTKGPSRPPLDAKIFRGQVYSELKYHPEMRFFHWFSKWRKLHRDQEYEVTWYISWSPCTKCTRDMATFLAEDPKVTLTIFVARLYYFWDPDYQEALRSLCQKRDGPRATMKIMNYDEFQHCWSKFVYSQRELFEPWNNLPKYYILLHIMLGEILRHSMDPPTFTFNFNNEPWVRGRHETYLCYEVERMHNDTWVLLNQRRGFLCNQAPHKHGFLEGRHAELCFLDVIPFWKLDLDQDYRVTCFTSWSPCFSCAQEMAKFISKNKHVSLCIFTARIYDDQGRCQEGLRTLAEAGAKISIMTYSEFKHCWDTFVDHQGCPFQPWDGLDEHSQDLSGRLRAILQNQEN
NadD block = blocks S. aureus nicotinate mononucleotide adenylyltransferase. inhibition, % at 20 µM. AID 602399. 360,000 tested, 0.78% active. purified NadD enzyme, colorimetric absorbance read-out; in the data active means inhibition above about 26%
H9c2 protect = modulators protecting cardiomyocytes from myocardial damage; H9c2 cardiomyocytes, H2O2 injury protection, ATPLite, 2 h; protection from H2O2 cell death, % at 20 µM; 360,000 tested, 0.63% active; AID 588492;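 active means compounds giving at least 50% protection of heart cells from peroxide-induced death in the single-dose screen, raw or plate-pattern-corrected value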
PfG6PD inh = PfG6PD (Plasmodium falciparum) enzyme inhibition. PfGluPho enzyme, NADPH resazurin-diaphorase fluorescence. inhibition, % at 20 µM. 350,000 tested, 0.78% active;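 active means inhibition reaching at least a set limit at 20 µM in the primary screen, cut at about 59% in these data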
APOBEC3A inh = inhibitors of human APOBEC3A DNA deaminase. AID 493011. P31941. 330,000 tested, 0.41% active. recombinant A3A, FAM/TAMRA ssDNA deamination fluorescence. inhibition, % at 20 µM;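 active means at least 40% inhibition at 20 µM here, with at most 30% in a related deaminase screen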
Target sequence (P31941 whole entry, looked up): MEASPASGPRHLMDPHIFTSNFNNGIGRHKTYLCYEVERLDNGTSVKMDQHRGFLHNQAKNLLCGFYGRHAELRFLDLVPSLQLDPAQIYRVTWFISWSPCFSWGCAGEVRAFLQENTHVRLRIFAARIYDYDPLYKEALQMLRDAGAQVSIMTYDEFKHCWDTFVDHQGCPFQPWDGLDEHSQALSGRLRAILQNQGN
NadD conf = NadD (S. aureus) inhibition, single concentration confirmation; 2,000 tested, 13% active; purified S. aureus NadD, colorimetric enzyme assay; inhibition, % at 20 µM; AID 624309; shares compounds with NadD block; in the data active means inhibition mostly above about 42%, no sharp cut-off; inactive means mostly below about 42%
A number is an active result; – = inactive; · = no result given; ! = not confirmed by another sample.

SMILES	TAG inh	A3G deaminase	NadD block	H9c2 protect	PfG6PD inh	APOBEC3A inh	NadD conf
O=C(N=Nc1c(O)[nH]c2ccccc12)c1cccc(S(=O)(=O)N2CCCCC2)c1	·	–	–	–	–	–	·
O=C(NC(=S)Nc1ccccc1N1CCOCC1)c1ccc(-c2cccc(Cl)c2)o1	·	–	–	–	–	–	·
CC(C)n1c(SCC(=O)Nc2ccccc2N2CCOCC2)nc2c1c(=O)n(C)c(=O)n2C	–	–	–	–	–	–	·
CC(C)C[C@H]1CNC(=S)N1C[C@H]1CCCN1C[C@H](Cc1ccc(O)cc1)N1C[C@H](Cc2ccc(O)cc2)N(CC2CCCCCC2)C1=S	·	·	44	–	·	·	–
Cc1ccc(C(=O)/C=C/c2ccc(-c3ccc(C)cc3)o2)cc1	·	–	34	–	–	–	–
Cc1cc2ccccn2c1C(=O)c1ccc(Cl)cc1	·	–	–	–	–	–	·
Cc1nc(N2CCN(c3ccccn3)CC2)c2c(C)c(C(=O)Nc3ccc(Br)cc3C)sc2n1	·	–	30	–	–	–	–
COc1cccc(CN2CCC2(C)C(=O)Nc2ccc(Cl)c(Cl)c2)c1F (stereo unspecified)	–	·	–	–	·	·	·
CCc1nc2oc3ccccc3c(=O)c2cc1C(=O)OC	·	·	–	–	–	·	·
COc1ccc(C2C(C(=O)N3CCCCC3)CC(=O)N2c2ccc(OC)cc2)cc1 (stereo unspecified)	–	–	–	–	–	–	·
O=C(CN1C(=O)NC2(CCCCC2)C1=O)Nc1cc(C(F)(F)F)ccc1N1CCCCC1	–	–	–	–	–	–	·
COc1ccc(-c2cccc(C3CC=CC4C3C(=O)N(Cc3ccccc3)C4c3ccc4ccccc4c3)c2)cc1 (stereo unspecified)	–	–	31	–	–	–	–
O=C(Nc1cccc2ccccc12)c1csc([C@@H]2O[C@H](CO)[C@H](O)[C@H](O)[C@H]2O)n1	–	·	–	–	·	·	·
COc1ccc(-c2nn(-c3ccccc3)cc2/C=N/NC(=O)c2cccc(S(=O)(=O)Nc3ccccc3OC)c2)cc1	–	–	45	–	–	–	–
COc1ccc(/C=C(\NC(=O)c2ccc(OC)cc2)C(=O)N2CCCCC2)cc1	–	–	–	–	–	–	·
CC(C)C[C@@H](CN1CCCC1CN1C(=S)NC[C@@H]1Cc1ccccc1)N1C[C@H](Cc2ccc(O)cc2)N(CCc2ccccc2)C1=S (stereo partly specified)	·	·	45	·	·	·	–
O=C(Cn1cnc([N+](=O)[O-])c1)Nc1cc(Oc2ccc(Cl)cc2Cl)cc([N+](=O)[O-])c1	·	–	32	–	–	–	–
COc1cc2c(cc1OC)C(c1ccccc1)N(C(=O)CCl)CC2 (stereo unspecified)	–	–	–	–	–	–	·
O=C(N/N=C\c1ccc(-c2ccccc2[N+](=O)[O-])o1)C1COc2cc3ccccc3cc2O1 (stereo unspecified)	–	–	42.0	–	–	–	–
Cc1ccc(C(=O)Nn2c(N)c(S(=O)(=O)c3ccc(C)cc3)c3nc4ccccc4nc32)cc1	·	–	30	–	–	–	–
Cn1c(SCC(=O)N/N=C/c2cccs2)nc2ccccc21	·	–	–	–	–	–	·
COc1ccc(-c2csc(NC(=S)NC(=O)c3cccs3)n2)cc1Br	–	–	25	–	–	–	–
CC(=O)c1ccc(NC(=O)CN2C(=O)NC(C)(C3CCCCC3)C2=O)cc1 (stereo unspecified)	–	–	–	–	–	–	·
Nc1cc(N)nc(SCC(=O)N2CCN(S(=O)(=O)c3ccccc3)CC2)n1	–	–	–	–	–	–	·
O=C(Nc1nnc(-c2ccc3c(c2)CCCC3)o1)c1ccc(Cl)cc1Cl	–	–	36	–	–	–	–
SMILES	TAG inh	A3G deaminase	NadD block	H9c2 protect	PfG6PD inh	APOBEC3A inh	NadD conf
O=C(CS(=O)c1ccc(Br)cc1)N1CCOCC1 (stereo unspecified)	·	–	–	–	–	–	·
COc1ccccc1C(=O)NCCC(=O)N1CC=C(c2ccccc2)CC1	–	–	42	–	–	–	–
CC[C@]12c3[nH]c4cc(-c5ccco5)ccc4c3CCN1C(=O)[C@@H](CC(=O)NCCC1=CCCCC1)C[C@@H]2C(=O)N1CCN(C(=O)c2ccco2)CC1	–	–	33	–	–	–	–
COCCN(C(=O)Cc1cccs1)C(C(=O)NCc1ccc(OC)cc1)c1ccc(OC)cc1 (stereo unspecified)	·	–	–	–	–	–	·
C/C(=N\NC(=O)c1cccc(N/N=C(\C)c2ccco2)c1)c1ccco1	·	·	38	–	–	·	–
COc1ccc(OC)c(/C=C/C(=O)OCC(=O)Nc2nnc(-c3ccccc3)o2)c1	–	–	44	–	–	–	60
COc1ccc(/C=N/NC(=O)c2nn(-c3ccccc3)c(=O)c3c(N)scc23)cc1	–	–	51	–	–	–	–
CN(CCO)c1cccc2c1S(=O)(=O)N[C@H](Cc1ccccc1)CO2	·	·	–	·	·	·	·
CN(C)c1ccc(-c2cccc(C3CC=CC4C3C(=O)N(Cc3ccccc3)C4c3ccc4ccccc4c3)c2)cc1 (stereo unspecified)	–	–	32	–	–	–	–
O=S(=O)(/N=C(/Nc1ccc(Cl)c(S(=O)(=O)Nc2ccccc2Cl)c1)c1ccc(F)cc1)c1ccccc1	–	–	40.6!	–	–	–	55.0
O=C(NC1CCSc2ccccc21)c1ccccc1Br (stereo unspecified)	–	–	–	–	–	–	·
NN=C1c2ccccc2C(=O)C1C(=O)C(c1ccccc1)c1ccccc1 (stereo unspecified)	–	·	30	–	–	·	50
COc1ccc(/C=N/NC(=O)c2nn(-c3ccc(Cl)cc3)c(=O)c3c(N)scc23)cc1	·	–	55	–	–	–	–
CCS(=O)(=O)N1Cc2cc(C(=O)N(C)C)nc(-c3cccc(-c4ccc(F)cc4)c3)c2[C@@H]1CCO	·	·	–	·	·	·	·
Cc1c(-c2cccc(Cl)c2)nc2ccccc2c1C(=O)OC/C(O)=C(\C#N)c1nc2ccccc2[nH]1	–	–	70	–	–	–	–
Cc1ccc(Cl)cc1N1CCN(C(=O)c2cc3c(=O)[nH]c4ccccc4c3n2C)CC1	·	–	32	–	–	–	–
CCCc1cc(=O)[nH]c(SCC(=O)Nc2cccc(S(=O)(=O)N3CCOCC3)c2)n1	–	–	–	–	–	–	·
COc1ccc(/C=N/NC(=O)c2nc(-c3ccccc3)cc(-c3ccccc3)n2)cc1O	·	–	38	51	–	–	–
Cc1cc(NN)nc(NS(=O)(=O)c2ccc(Cl)cc2)n1	–	–	–	–	–	–	·
CCn1c(SCC(=O)Nc2cc(C)on2)nc2c(c1=O)SC(C)C2 (stereo unspecified)	·	–	–	–	–	–	·
OC(c1ccc2c(c1)OCO2)c1ncc(-c2cccc(C(F)(F)F)c2)[nH]1 (stereo unspecified)	–	·	–	–	·	·	·
O=C(N=Nc1c(O)[nH]c2ccc([N+](=O)[O-])cc12)c1cc(-c2ccccc2Cl)nc2ccccc12	–	–	–	–	–	–	·
O=C(C[C@H]1C[C@H](C(=O)N2CCCCC2)[C@@]2(CCc3ccccc3)c3[nH]c4cc(-c5ccco5)ccc4c3CCN2C1=O)NCc1cccc(C(F)(F)F)c1	58	–	54	–	–	–	–
O=C(Nc1ccccn1)c1ccc(C(=O)Nc2ccccn2)cc1	·	–	–	–	–	–	·
COCCN=C1N[C@@H](c2ccccc2)C(C(=O)OC)=C(C)N1Cc1ccccc1	–	–	–	–	–	–	·
CN1CC[C@@H]2C(=O)N3CCc4ccc(-c5ccc6c(c5)OCO6)cc4[C@@H]3C[C@@H]21	–	·	–	–	–	·	·
O=C(Nc1ccc2c(c1)OCO2)C1Cc2ccccc2CN1S(=O)(=O)c1cccs1 (stereo unspecified)	–	–	31	–	–	–	–

Screens as filed in PubChem BioAssay.
